From PubChem BioAssay (NCI) come the findings set out here.

What all share (experiment): NCI-60 one-dose screen, 48 h (100 = growth as untreated, 0 = no growth, -100 = all killed)
The subject of one test is NCI-H23 lung. The following applies: 10 µM unless noted.
A further test concerns NCI-H226 lung. The following applies: 10 µM unless noted.
The subject of another test is NCI-H322M lung. The following applies: 10 µM unless noted.
A further test deals with HOP-62 NSCLC. To be noted: 10 µM unless noted.
In a further test the test system is HOP-92 NSCLC. The following applies: 10 µM unless noted.
The next test relates to A549/ATCC NSCLC. The following applies: 10 µM unless noted.
A further test deals with 786-0 renal. To be noted: 10 µM unless noted.
For the next test, the system named is COLO 205 colon. To be noted: 10 µM unless noted.
The subject of another test is DU-145 prostate. To be noted: 10 µM unless noted.
In the next test the test system is K-562 leukemia. To be noted: 10 µM unless noted.
In the next test the test system is MALME-3M melanoma. The following applies: 10 µM unless noted.
The next test has as its system MDA-MB-231 breast. The following applies: 10 µM unless noted.
The next test has as its system RXF 393 renal. The following applies: 10 µM unless noted.
The test system of a further test is SF-268 CNS. The following applies: 10 µM unless noted.
The test system of another test is SF-295 CNS. To be noted: 10 µM unless noted.
Another test relates to SF-539 CNS. The following applies: 10 µM unless noted.
Another test concerns UACC-257 melanoma. The following applies: 10 µM unless noted.
The next test deals with M14 melanoma. To be noted: 10 µM unless noted.
Another test has as its system NCI-H522 lung. The following applies: 10 µM.
A further test deals with NCI-H460 lung. The following applies: 10 µM unless noted.

The panel holds about 83,000 compounds, 20% with a hit somewhere; the sample as a whole holds those more often.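 Single-concentration screen, 48 h exposure, 96-well plates. Endpoint: percent growth. Below 10 = active.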 Unmarked numbers belong to inactive results. The source made the active and inactive calls.

With `COc1cnc2c(c1)C(=O)c1c-2n(CCCN2CCCC2)c(=O)c2cc(F)ccc12`, the growth is -19.5% (active) with NCI-H23 lung; -81.2% (active) in the test with NCI-H226 lung; 4.72% (active) in the test with NCI-H322M lung; -16.4% (active) in the test with HOP-62 NSCLC; -5.39% (active) with HOP-92 NSCLC; -80.4% (active) in the test on A549/ATCC NSCLC. Further, the growth with 786-0 renal is -88.5% (active); in the test with COLO 205 colon it was -6.43% (active); with DU-145 prostate, -1.81% (active); with K-562 leukemia, -45.1% (active); in the test with MALME-3M melanoma it was -71.9% (active); in the test on MDA-MB-231 breast, 23%. The growth in the test on RXF 393 renal is -81% (active); in the test on SF-268 CNS, 12.1%; with SF-295 CNS, -20.4% (active); in the test with SF-539 CNS, -39.3% (active); with UACC-257 melanoma, -12.2% (active); in the test with M14 melanoma it was 2.05% (active).
In the case of `Cc1ccc(C(NC(=O)c2ccccc2)c2ccc3cccnc3c2O)cc1` (stereo not given), the growth in the test with NCI-H23 lung was 23.5%; in the test on NCI-H226 lung it was -6.24% (active); in the test on NCI-H322M lung it was 25.3%; in the test on HOP-62 NSCLC, 17.3%; in the test on HOP-92 NSCLC, 24.8%; in the test with NCI-H522 lung it was -5.42% (active). Moreover, the growth with 786-0 renal is -14.5% (active); with COLO 205 colon, 29.3%; in the test on DU-145 prostate it was 20.7%; in the test on K-562 leukemia it was 10.1%; in the test on MALME-3M melanoma, 19.9%; with MDA-MB-231 breast it was 16.5%. In addition, the growth with RXF 393 renal was 41.8%; in the test with SF-268 CNS, 8.85% (active); with SF-295 CNS, 10.3%; in the test on SF-539 CNS, 7.53% (active); with M14 melanoma, -22.9% (active).
Regarding `O=C(O)c1ccc(CNS(=O)(=O)c2ccc3ccccc3c2)cc1`, the growth with NCI-H23 lung is 119%; with NCI-H226 lung, 100%; in the test with NCI-H322M lung it was 114%; in the test with HOP-62 NSCLC, 112%; in the test on NCI-H460 lung it was 120%; with HOP-92 NSCLC, 132%. Besides, the growth with 786-0 renal was 106%; with DU-145 prostate, 93.7%; in the test with K-562 leukemia it was 94.5%; in the test on MALME-3M melanoma, 93.7%; in the test on MDA-MB-231 breast, 105%; with SF-268 CNS, 96.2%. Also, the growth was 105% in the test with SF-295 CNS, 106% in the test with SF-539 CNS, 99.1% in the test with UACC-257 melanoma and 103% in the test on M14 melanoma.
On to `CC(=O)O[C@H]1CC[C@@]2(C)C(=CC[C@@H]3[C@@H]2CC[C@]2(C)C(c4cccnc4)=CC[C@@H]32)C1`, for which the growth in the test with NCI-H23 lung was 66.6%; in the test on NCI-H226 lung it was 64.1%; with NCI-H322M lung, 95.6%; in the test on HOP-62 NSCLC, 75.7%; in the test with NCI-H460 lung it was 68.2%; in the test on HOP-92 NSCLC, 79.4%. Besides, the growth in the test on 786-0 renal was 13.6%; in the test on COLO 205 colon it was 81.8%; with DU-145 prostate, 94.9%; in the test on MALME-3M melanoma, 72.6%; in the test on MDA-MB-231 breast, 86.3%; in the test on SF-268 CNS it was 76.4%. Also, the growth was 43.3% in the test with SF-295 CNS, 28.7% in the test on SF-539 CNS and 72.7% in the test with M14 melanoma.
Turning to `CC[C@@H](C)/C=C(C)/C=C/C(O)=C1\C(=O)N[C@@H](Cc2ccc(OC(=O)[C@@](OC)(c3ccccc3)C(F)(F)F)cc2)C1=O`, the growth was 99.2% in the test with NCI-H23 lung; 104% in the test with NCI-H226 lung; 91% in the test on NCI-H322M lung; 110% in the test on HOP-62 NSCLC; 41.5% in the test on HOP-92 NSCLC; 97.2% in the test on A549/ATCC NSCLC. In addition, the growth with 786-0 renal was 90.8%; in the test with DU-145 prostate it was 73.2%; in the test with K-562 leukemia, 9.3% (active); in the test with MDA-MB-231 breast it was 89.5%; in the test on RXF 393 renal, 109%; in the test on SF-268 CNS, 61.9%. Besides, the growth was 74.2% with SF-295 CNS, 114% in the test with SF-539 CNS, 94% with UACC-257 melanoma and 97% in the test with M14 melanoma.
Take `COc1ccc2c(c1)sc1nc(-c3ccc(Br)cc3)cn12`: the growth in the test on NCI-H23 lung was 100%; in the test on NCI-H226 lung, 101%; in the test with NCI-H322M lung, 99.8%; in the test on HOP-62 NSCLC, 108%; with HOP-92 NSCLC, 101%; in the test with A549/ATCC NSCLC, 95%. In addition, the growth in the test with 786-0 renal is 98%; in the test on COLO 205 colon it was 129%; in the test with DU-145 prostate it was 115%; in the test with K-562 leukemia, 90.9%; in the test with MALME-3M melanoma it was 109%; in the test on MDA-MB-231 breast, 89.6%. For the same compound, the growth was 109% in the test with RXF 393 renal; 118% in the test with SF-268 CNS; 89.2% in the test on SF-295 CNS; 105% in the test on SF-539 CNS; 101% with UACC-257 melanoma; 103% in the test on M14 melanoma.
Turning to `Cn1ccnc1C(=O)/C=C/c1ccc(C(=O)Nc2nc3ccccc3[nH]2)cc1`, the growth was 23.3% in the test on NCI-H23 lung; 82.4% with NCI-H226 lung; 43.8% with NCI-H322M lung; 34.1% in the test on HOP-62 NSCLC; 10.9% in the test with NCI-H460 lung; 52.8% in the test on HOP-92 NSCLC. Also, the growth in the test on 786-0 renal was 23.6%; in the test on DU-145 prostate it was -13.7% (active); in the test with K-562 leukemia, 2.24% (active); in the test on MALME-3M melanoma it was 72.7%; in the test with MDA-MB-231 breast, 19.3%; in the test with RXF 393 renal, 2.67% (active). The growth in the test on SF-268 CNS is 40.2%; in the test with SF-295 CNS, 64.9%; in the test on SF-539 CNS, 9.47% (active); in the test with M14 melanoma it was 71.1%.
As for `O=C(Nc1nn2c(-c3cc(C(F)(F)F)cc(C(F)(F)F)c3)nnc2s1)C1CCCC1`, the growth with NCI-H23 lung was -2.97% (active); in the test on NCI-H226 lung, 9.1% (active); with NCI-H322M lung, 4.33% (active); in the test on HOP-62 NSCLC, 8.91% (active); in the test on HOP-92 NSCLC, -24.2% (active); in the test on A549/ATCC NSCLC it was 7.1% (active). In addition, the growth in the test with COLO 205 colon was -82.5% (active); in the test with DU-145 prostate, 33.1%; in the test on K-562 leukemia, 6.69% (active); in the test on MALME-3M melanoma it was 10.4%; with MDA-MB-231 breast, -32% (active); in the test with SF-268 CNS it was 28.4%. Moreover, the growth in the test on SF-295 CNS is 1.49% (active); in the test on SF-539 CNS it was 12.8%; in the test on UACC-257 melanoma, 4.69% (active); with M14 melanoma, 7.59% (active).
For `CC1(C)CC2(C)CC(=O)C1C(C(=O)O)C2C(=O)O` (stereo not given), the growth in the test with NCI-H23 lung was 106%; in the test on NCI-H226 lung, 107%; with NCI-H322M lung, 104%; in the test with HOP-62 NSCLC, 105%; in the test with HOP-92 NSCLC, 113%; with A549/ATCC NSCLC it was 109%. Further, the growth was 123% in the test on 786-0 renal; 107% with COLO 205 colon; 120% in the test with DU-145 prostate; 104% with K-562 leukemia; 110% in the test with MALME-3M melanoma; 107% with MDA-MB-231 breast. The growth with RXF 393 renal was 103%; in the test with SF-268 CNS, 105%; in the test on SF-295 CNS, 105%; in the test on SF-539 CNS it was 108%; with UACC-257 melanoma it was 107%; in the test with M14 melanoma it was 119%.
